From PubChem BioAssay AID588499 (NMMLSC, 2011)
Among all 360,000 compounds or so, about 610 (0.17%) were called active. Not shown: some 2% with an inconclusive outcome. Rule as the data show it: active = inhibition above about 30%; inconclusive = no clear call, values can overlap the other calls; inactive = below that. Only a selection was taken, and actives are over-represented in it overall.

Test system: Botulinum neurotoxin type A light chain protease (Clostridium botulinum A str. ATCC 3502)
Assay: BoNT/A light chain protease inhibitors, primary screen, biochemical, flow cytometry, MLPCN library (AID 588499); also: plate controls were buffer without enzyme for full effect and enzyme alone for no effect
Conditions: multiplex microsphere protease substrate cleavage, at 10 µM, stronger effect = higher value

| SMILES | inhibition |
| --- | --- |
| COc1ccc(CCNC2=C(Cl)C(=O)N(Cc3ccccc3)C2=O)cc1OC | -0.2% (inactive) |
| CN1C(=O)/C(=C\c2ccc(-c3ccccc3)o2)SC1=S | 66.9% (active) |
| COc1ccc(C(=O)NC(=S)N2CCNC(=O)C2CC(=O)OC(C)C)cc1 (stereo not drawn) | -0.1% (inactive) |
| CCCOc1cccc(C(=O)Nc2ccccc2C(=O)N2CCN(C)CC2)c1 | -2.3% (inactive) |
| CCCN(C(=O)CSc1nnnn1C)c1c(N)n(Cc2ccccc2)c(=O)[nH]c1=O | -0.4% (inactive) |
| O=c1c(-c2ccccc2Cl)c[nH]n1-c1ccccc1 | 1.7% (inactive) |
| O=C(O)CN(Cc1ccco1)S(=O)(=O)c1ccc(F)cc1 | -0.4% (inactive) |
| COc1ccc(NC(=O)COc2ccc(C(=O)c3ccc(F)cc3)cc2)cc1S(N)(=O)=O | -1% (inactive) |
| CC1(C)c2[nH]c3ccccc3c2C[C@H]2C(=O)N(N)CC(=O)N21 | -1.4% (inactive) |
| CSCC[C@H](NC(=O)NCc1cccs1)C(=O)O | -0.9% (inactive) |
| CN(CC(=O)Nc1c(Cl)cccc1Cl)C(=O)c1ccncc1 | -3.2% (inactive) |
| COC(=O)[C@]12CCCCC=C1N(CCC1=CCCCC1)C(=O)[C@H](CC(=O)NCC1CCCCC1)C2 | 0% (inactive) |
| O=C(Nc1ccc2cn[nH]c2c1)c1ccc(S(=O)(=O)N2CCOCC2)cc1 | -1.3% (inactive) |
| C=C1C(=O)[C@]23C[C@H]1CCC2[C@@]1(C)C(C[C@@H]3O)[C@](C)(C(=O)O)CC[C@@H]1O (stereo partly drawn) | 0.1% (inactive) |
| Cc1onc(-c2ccccc2Cl)c1C(=O)N(Cc1ccc(N(C)C)cc1)C(C)C | -3.2% (inactive) |
| O=C(CNC(=O)c1ccccc1F)c1ccc(Br)cc1 | 0.8% (inactive) |
| Cc1c(CC(=O)N2CCN(C(=O)C3COc4ccccc4O3)CC2)c(=O)oc2c(O)c(O)ccc12 (stereo not drawn) | 3.7% (inactive) |
| CC(NCc1nc2ccccc2n1C)C12CC3CC(CC(C3)C1)C2 (stereo not drawn) | 0% (inactive) |
| Cc1ccc(SCC(=O)NNC(=O)c2ccc(S(C)(=O)=O)cc2)cc1 | 0.3% (inactive) |
| C[C@@H]1CN([C@@H](C)CO)C(=O)CCCn2nncc2CO[C@@H]1CN(C)S(=O)(=O)c1ccc(-c2ccccc2)cc1 | -0.4% (inactive) |
| CCOCC(=O)NCc1ccc2c(c1)cc(C)n2C | 6% (inactive) |
| CC(C)C[C@@H](COCc1ccc(Cl)cc1)N1CCN(C(=O)c2ccc(Cl)cc2Cl)CCC1=O | -0.6% (inactive) |
| O=C(NCc1ccc(Cl)cc1)C(=O)NCC1CCCN1S(=O)(=O)c1cccs1 (stereo not drawn) | -1.5% (inactive) |
